PubChem BioAssay AID1159580 (chemical genetic matrix, 2015)
Where “and” joins values, the source holds several entries; their conditions need not be identical. Equal entries are not always repeated. Among all 5,500 compounds or so, about 2,000 (36%) were called active. Another 18% or so got no clear call; they are omitted. Cut-off read from the data, not from the text of the source: active = normalized growth mostly below about 0.91 (no sharp cut-off); inconclusive = no clear call, values can overlap the other calls; inactive = mostly above about 0.92. This is one part of the list.

Test: chemical genetic growth profiling, strain panel (AID 1159580);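 note: tested at 20 µM; growth read once vehicle control cultures reached saturation at 30 °C; 1 = growth at the plate median or of vehicle wells; lower values mean less growth of the strain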
Details: S. cerevisiae deletion strains, growth OD

Measured: normalized growth

O=C(c1ccccc1)c1ccc2n1CCC2C(=O)O (stereo not drawn)
inactive: locus YAL013W, strain DEP1, stronger effect = lower value 0.993 | locus YAL021C, strain ccr4, stronger effect = lower value 0.98 | locus YAL026C, strain drs2, stronger effect = lower value 0.983 | locus YAL030W, strain snc1, stronger effect = lower value 0.978 | locus YAL040C, strain CLN3, stronger effect = lower value 1.01 | locus YBL061C, strain skt5, stronger effect = lower value 1.01 | locus YBR009C, strain hhf1, stronger effect = lower value 0.991 | locus YBR021W, strain FUR4, stronger effect = lower value 0.988 | locus YBR023C, strain chs3, stronger effect = lower value 1.01 | locus YBR171W, strain sec66, stronger effect = lower value 0.994 | locus YBR229C, strain ROT2, stronger effect = lower value 1.01 | locus YBR231C, strain swc5, stronger effect = lower value 1.01 | locus YBR279W, strain paf1, stronger effect = lower value 1.01 | locus YCL011C, strain gbp2, stronger effect = lower value 0.974 | locus YCL016C, strain dcc1, stronger effect = lower value 0.995 | locus YCL029C, strain bik1, stronger effect = lower value 0.956 | locus YCL061C, strain MRC1 (second series), stronger effect = lower value 1.02 | locus YCL069W, strain vba3, stronger effect = lower value 0.979 | locus YCR088W, strain abp1, stronger effect = lower value 1.01 | locus YDL005C, strain med2, stronger effect = lower value 0.967 | locus YDL035C, strain GPR1, stronger effect = lower value 0.987 | locus YDL040C, strain nat1, stronger effect = lower value 0.997 | locus YDL074C, strain BRE1, stronger effect = lower value 1.05 | locus YDL101C, strain DUN1, stronger effect = lower value 1 | locus YDL134C, strain PPH21, stronger effect = lower value 0.988 | locus YDL185W, strain tfp1, stronger effect = lower value 0.958 | locus YDL192W, strain arf1, stronger effect = lower value 0.968 | locus YDR001C, strain nth1, stronger effect = lower value 0.968 | locus YDR069C, strain doa4, stronger effect = lower value 1.01 | locus YDR101C, strain arx1, stronger effect = lower value 1.01 | locus YDR137W, strain rgp1, stronger effect = lower value 0.945 | locus YDR150W, strain NUM1, stronger effect = lower value 0.994 and 1.01 | locus YDR159W, strain sac3, stronger effect = lower value 0.955 | locus YDR162C, strain NBP2, stronger effect = lower value 0.982 | locus YDR195W, strain ref2 0.975 | locus YDR297W, strain sur2, stronger effect = lower value 0.991 | locus YDR318W, strain mcm21, stronger effect = lower value 0.969 | locus YDR334W, strain swr1, stronger effect = lower value 0.976 | locus YDR335W, strain msn5, stronger effect = lower value 0.988 | locus YDR363W, strain ESC2, stronger effect = lower value 1.02 | locus YDR388W, stronger effect = lower value 0.981 | locus YDR392W, strain spt3, stronger effect = lower value 0.935 | locus YDR502C, strain sam2, stronger effect = lower value 0.987 | locus YEL003W, strain gim4, stronger effect = lower value 0.997 | locus YEL037C, strain rad23, stronger effect = lower value 0.984 | locus YEL061C, strain CIN8 (second series), stronger effect = lower value 0.999 | locus YEL061C, strain CIN8, stronger effect = lower value 0.994 | locus YER002W, strain NOP16, stronger effect = lower value 0.998 | locus YER015W, strain faa2, stronger effect = lower value 0.99 | locus YER016W, strain bim1, stronger effect = lower value 0.988 | locus YER110C, stronger effect = lower value 0.96 | locus YER111C, strain swi4, stronger effect = lower value 1 | locus YER155C, strain BEM2 (second series), stronger effect = lower value 1.01 | locus YER155C, strain BEM2, stronger effect = lower value 1 | locus YER167W, strain BCK2, stronger effect = lower value 0.997 | locus YFR010W, strain ubp6, stronger effect = lower value 0.981 | locus YGL078C, strain dbp3, stronger effect = lower value 0.982 | locus YGL086W, strain mad1, stronger effect = lower value 0.995 | locus YGL167C, strain pmr1, stronger effect = lower value 0.998 | locus YGL173C, strain kem1, stronger effect = lower value 1 | locus YGL227W, strain vid30, stronger effect = lower value 0.996 | locus YGL240W, strain doc1, stronger effect = lower value 1.02 | locus YGL248W, strain PDE1, stronger effect = lower value 1.01 | locus YGL253W, strain hxk2, stronger effect = lower value 0.974 | locus YGR135W, strain pre9, stronger effect = lower value 0.974 | locus YGR252W, strain gcn5, stronger effect = lower value 0.996 | locus YHR013C, strain ard1, stronger effect = lower value 0.994 | locus YHR027C, strain rpn1, stronger effect = lower value 1.01 | locus YHR030C, strain SLT2, stronger effect = lower value 0.988 and 0.999 | locus YHR079C, strain IRE1 (second series), stronger effect = lower value 0.965 | locus YHR079C, strain IRE1, stronger effect = lower value 1.02 | locus YHR094C, strain hxt1, stronger effect = lower value 0.985 | locus YHR129C, strain ARP1, stronger effect = lower value 0.991 | locus YHR142W, strain chs7, stronger effect = lower value 0.975 | locus YHR200W, strain rpn10, stronger effect = lower value 0.96 | locus YIL066C, strain RNR3, stronger effect = lower value 1 | locus YIL073C, strain SPO22, stronger effect = lower value 0.922 | locus YIL125W, strain kgd1, stronger effect = lower value 0.985 | locus YIR030C, strain dcg1, stronger effect = lower value 0.973 | locus YJL092W, strain hpr5, stronger effect = lower value 0.984 | locus YJL095W, strain BCK1 (second series), stronger effect = lower value 0.993 | locus YJL095W, strain BCK1, stronger effect = lower value 1.03 and 0.992 | locus YJL115W, strain asf1, stronger effect = lower value 0.984 | locus YJL129C, strain trk1, stronger effect = lower value 1.02 | locus YJL134W, strain LCB3, stronger effect = lower value 0.99 | locus YJL154C, strain vps35, stronger effect = lower value 0.975 | locus YJL164C, strain tpk1, stronger effect = lower value 0.965 | locus YJL166W, strain qcr8, stronger effect = lower value 1.02 | locus YJL168C, strain set2, stronger effect = lower value 0.979 | locus YJL187C, strain SWE1 (second series), stronger effect = lower value 1.01 | locus YJL187C, strain SWE1, stronger effect = lower value 0.986 | locus YJR043C, strain POL32, stronger effect = lower value 0.997 | locus YJR066W, strain TOR1, stronger effect = lower value 0.966
